This is an account of results in ChEMBL document CHEMBL1157539, “Thousands of chemical starting points for antimalarial lead identification” (Nature, 2010).

Structures are written as SMILES.

As a reminder, the Inhibition is how much of the control response was suppressed. Higher therefore signals a response far below the control.

This test deals with HepG2. The test is described as follows: GSK_TCMDC: Percent inhibition of human HepG2 cell line. Test compounds present at 10uM. The class given is functional.
With `CCC(=O)Nc1ccc(Nc2nc(C)cc(N3CCCC3)n2)cc1`, the Inhibition was determined as 34%. The same measure for `CCCC(=O)Nc1ccc(OCCCN(Cc2cccc(C(F)(F)F)c2)c2ccc(C#N)c(C(F)(F)F)c2)cc1`: 0%.

For `COc1ccc2c(-c3ccccc3)noc2c1`, the Inhibition amounted to 0%. The figure for `O=C(Cc1c[nH]cn1)Nc1cccc(-c2ccc(-c3nc4cc(C(F)(F)F)ccc4[nH]3)s2)c1` is 5%.
